Laboratory results published in article PMC4336329 (PLoS ONE, 2015).
Screen size: about 310,000 compounds; about 2,200 (0.71%) showed an effect of 50% or more. The effect is printed as a negative number. Only a selection was taken, and strong results are over-represented in it overall.

Each compound was assayed against human ether-à-go-go-related gene (hERG) potassium channel (human, UniProt Q12809) (assay: primary screen, population patch clamp on CHO cells stably expressing hERG; higher = less effect of the substance).
Sequence of human ether-à-go-go-related gene (hERG) potassium channel (Q12809 whole entry, looked up): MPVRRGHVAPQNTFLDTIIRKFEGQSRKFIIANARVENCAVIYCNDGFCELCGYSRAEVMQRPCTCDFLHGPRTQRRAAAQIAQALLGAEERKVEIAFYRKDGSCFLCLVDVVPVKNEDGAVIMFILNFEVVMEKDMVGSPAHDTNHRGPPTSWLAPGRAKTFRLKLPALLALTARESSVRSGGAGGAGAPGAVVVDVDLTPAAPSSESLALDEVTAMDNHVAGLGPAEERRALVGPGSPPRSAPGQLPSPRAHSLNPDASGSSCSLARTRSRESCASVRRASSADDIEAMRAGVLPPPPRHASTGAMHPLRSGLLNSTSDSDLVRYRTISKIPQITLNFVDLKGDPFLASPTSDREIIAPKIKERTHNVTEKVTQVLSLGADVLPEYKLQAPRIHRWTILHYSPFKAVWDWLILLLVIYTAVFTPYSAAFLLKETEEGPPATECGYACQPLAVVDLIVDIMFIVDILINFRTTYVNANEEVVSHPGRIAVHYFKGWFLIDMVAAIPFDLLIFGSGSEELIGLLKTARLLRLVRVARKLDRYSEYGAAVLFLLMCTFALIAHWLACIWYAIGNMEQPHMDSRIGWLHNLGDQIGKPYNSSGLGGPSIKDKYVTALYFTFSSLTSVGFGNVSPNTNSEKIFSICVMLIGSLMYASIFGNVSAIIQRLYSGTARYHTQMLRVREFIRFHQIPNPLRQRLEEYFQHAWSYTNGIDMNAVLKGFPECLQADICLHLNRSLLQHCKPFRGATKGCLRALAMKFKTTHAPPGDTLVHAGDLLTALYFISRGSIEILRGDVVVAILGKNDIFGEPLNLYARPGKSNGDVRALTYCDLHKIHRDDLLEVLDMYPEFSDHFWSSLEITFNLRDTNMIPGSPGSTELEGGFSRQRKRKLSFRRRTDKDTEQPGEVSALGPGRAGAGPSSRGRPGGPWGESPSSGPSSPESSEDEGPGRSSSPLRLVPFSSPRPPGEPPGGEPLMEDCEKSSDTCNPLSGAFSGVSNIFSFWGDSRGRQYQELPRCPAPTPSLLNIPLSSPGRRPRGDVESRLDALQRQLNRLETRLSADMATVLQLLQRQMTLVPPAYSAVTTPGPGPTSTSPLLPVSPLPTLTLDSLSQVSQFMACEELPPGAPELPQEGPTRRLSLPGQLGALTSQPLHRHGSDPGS

Row | SMILES | hERG current change (%, negative = inhibition) at 1uM
1 | OCCC1CN(CC(c2ccccc2)c2ccccc2)CCN1C1CCCC1 (stereo not drawn) | -74.5%
2 | O=C1C2CCCCN2C(=O)N1CCCN1CCN(c2ccc(F)cc2)CC1 (stereo not drawn) | -3.12%
3 | c1nc(NCC2(N3CCOCC3)CCCCC2)c2ccsc2n1 | -54.5%
4 | Cn1c(=O)[nH]c(=O)c2c1nc(SCCO)n2CCCc1ccccc1 | 5.4%
5 | COc1ccc(CN2CCC(CO)(CCOc3ccccc3)CC2)cc1C | -77.6%
6 | COc1ccc(/C=N/NC(=O)c2ccncc2)cc1CN1CCN(c2ccc(F)cc2)CC1 | -54.2%
7 | COc1cc(C(=O)N[C@@H](C)C(=O)N2CCC3(CC2)NCCc2[nH]cnc23)cc(OC)c1OC | 15.3%
8 | c1ccc(-c2nnc3sc(-c4csc5c4CCCC5)nn23)cc1 | 4.3%
9 | CCn1c(SCC(=O)N2CCCC2)nc2ccccc2c1=O | -7.76%
10 | COCCN(CC1CCCN(C2Cc3ccccc3C2)C1)C(=O)CCC(C)=O (stereo not drawn) | 7.77%
11 | CCOC(=O)c1sc(NC(=O)CCN2CCN(C)CC2)c(C(=O)OCC)c1C | -15.3%
12 | COc1ccc(CCNC(=O)C2(C)CCC(=O)N2Cc2ccc(F)cc2Cl)cc1OC (stereo not drawn) | 16.2%
13 | OCCNc1c2ccccc2nc2ccccc12 | -3.35%
14 | N#Cc1ccccc1OCC(=O)N1N=C(c2cccs2)CC1c1ccco1 (stereo not drawn) | -1.57%
15 | CCOC(=O)c1c(CN(CC)CC)oc2ccc(OC)cc12 | -25.8%
16 | CSC1=NC2(CC(c3ccccc3)Oc3cc(O)ccc32)CC(C)(C)N1 (stereo not drawn) | -68.8%
17 | O=C(Cn1nc(-c2ccccc2)ccc1=O)Nc1ccc(-n2cnnn2)cc1 | 9.23%
18 | O=c1ccc2cc3c([nH]c4ccc(Br)cc43)oc-2c1O | 4.16%
19 | COC(=O)c1ccc(CNC(=O)COc2ccccc2Br)o1 | 12.4%
20 | Cn1c(CCN2CCCCC2)nc2cc(NS(=O)(=O)c3ccc(F)cc3)ccc21 | -57.5%
21 | Cc1cccn2c(=O)c3cc(C(=O)NC4CCCC4)c(=N)n(Cc4ccc(F)cc4)c3nc12 | -19.4%
22 | Cc1cc(C)c(S(C)(=O)=O)c(S(=O)c2ccc(Cl)cc2)n1 (stereo not drawn) | 3.19%

Row | SMILES | hERG current change (%, negative = inhibition) at 1uM
23 | NS(=O)(=O)OCCCc1ccc(C(F)(F)F)cc1 | 6.75%
24 | CC1CCN(CCc2nc3cc(NC(=O)COc4ccc([N+](=O)[O-])cc4)ccc3n2C)CC1 | -2.45%
25 | CCCNCc1cc(Br)ccc1OCC(=O)NCCc1ccccc1 | -10.7%
26 | Cn1cc(CNCc2ccc(-n3cccn3)cc2)c(-c2ccccc2F)n1 | -35.4%
27 | Cl.N=c1n(CCN2CCCC2)c2ccccc2n1CC(O)c1ccco1 (stereo not drawn) | -3.97%
28 | O=C(CC1SC(=Nc2ccc(OC(F)F)cc2)N(CCN2CCOCC2)C1=O)Nc1ccc(F)cc1F (stereo not drawn) | -80.4%
29 | CCCCn1c2c(c(=N)c3ccccc31)CCC2.I | -16.6%
30 | CCc1nnc(N2C(=N)SCC2=O)s1 | 4.71%
31 | O=C(Nc1c(C(=O)N2CCN(c3ccccn3)CC2)oc2ccccc12)c1cccc([N+](=O)[O-])c1 | 7.86%
32 | COc1ccc(-c2n[nH]c(=S)n2-c2ccc(Br)cc2)cc1OC | 16.7%
33 | O=C(NC(=S)Nc1ncc(Br)cc1Br)c1cncc(Br)c1 | 4.04%
34 | O=C(O)CSc1nnc(SCc2cccc3ccccc23)s1 | 6.81%
35 | C/C(=N\NC(=O)c1cccc(F)c1)c1ccc(NC(=O)Cc2ccccc2)cc1 | 12.8%
36 | Cc1cccn2c(=O)c3cc(C(=O)NCc4cccnc4)c(=N)n(C(C)C)c3nc12 | -67.3%
37 | OC(CN1CCN(c2ncc(C(F)(F)F)cc2Cl)CC1)c1ccccc1 (stereo not drawn) | 1.4%
38 | CCOc1ccccc1N1CC(O)=C(c2nc3ccccc3s2)C1=N | 5.48%
39 | Cc1sc2ncn(CC(=O)NCCCC(=O)N3CCC4(CC3)OCCO4)c(=O)c2c1C | 10.7%
40 | O=C(c1ccc(S(=O)(=O)c2cccc(Cl)c2)c([N+](=O)[O-])c1)N1CCN(Cc2ccccc2)CC1 | 15.8%
41 | O=C(CN1C(=O)/C(=C\c2ccccc2Cl)Oc2ccccc21)NCc1cccnc1 | 5.85%
42 | COc1ccc(CN2CCN(C(C)C)C(CCO)C2)cc1Cn1cccn1 (stereo not drawn) | 12%
43 | Cc1ccc(COc2coc(CN3CCN(C(=O)c4ccco4)CC3)cc2=O)cc1 | -16.4%
44 | O=C(Nc1ccncc1)C1COc2ccccc2O1 (stereo not drawn) | 1.88%

Row | SMILES | hERG current change (%, negative = inhibition) at 1uM
45 | CSc1ccc(CNc2ncc(-c3cccc([N+](=O)[O-])c3)n2C)cc1.O=C(O)C(=O)O | -26.5%
46 | CCC1CCCCN1CC(=O)c1c(C)[nH]c2ccc(OC)cc12 (stereo not drawn) | -5.25%
47 | COc1cc(C(=O)NC2CCN(Cc3ccccc3)CC2)cc(Cl)c1OC | -1.24%
48 | COc1cc(OC)c(NC(=O)c2cncn2-c2ccc(F)cc2)cc1Cl | 5.23%
49 | N#Cc1cc2c(=O)n3ccccc3nc2n(Cc2cccnc2)c1=O | 2.54%
50 | COc1cc(C(CCN2CCOCC2)c2c(OC)cc(OC)c3c(C)cc(=O)oc23)cc(OC)c1OC (stereo not drawn) | -70.3%
51 | CS(=O)(=O)N(Cc1ccco1)CC(O)Cn1c2ccccc2c2ccccc21 (stereo not drawn) | 15%
52 | O=C(Nc1ccccc1)c1cc2ccccc2o1 | 8.25%
53 | COc1ccc(/C=C(\NC(=O)c2ccc([N+](=O)[O-])cc2)C(=O)NCCCn2ccnc2)cc1 | -14.4%
54 | COC(=O)c1ccc2c(c1)C(C)(C)C(/C=C/c1ccccc1O)=[N+]2C.[I-] | -7.78%
55 | CNS(=O)(=O)c1cccc(C(=O)OCC(=O)c2cc3ccccc3o2)c1 | 21%
56 | CN1CCN(C(=O)C2CCC(=O)N(Cc3cccc(C(F)(F)F)c3)C2)CC1 (stereo not drawn) | 6.99%
57 | COC(=O)c1[nH]c2ccc(Br)cc2c1NC(=O)CN1CCN(C2CCCCC2)CC1 | -85.1%
58 | COc1ccc2nc(SCC(=O)Nc3ccc(S(=O)(=O)N4CCCC4)cc3)c(C#N)cc2c1 | -3.01%
59 | O=c1c2ccccc2nnn1CSc1nnc2ccccn12 | 6.78%
60 | COC(=O)c1ccc(Nc2cc(C)nc3ccc(C)cc23)cc1.Cl | -9.09%
61 | O=C(c1ccccc1)N1CCN(CCc2ccccn2)CC1 | 16.3%
62 | CN(CC(=O)Nc1ccc(Cl)c(Cl)c1)C(=O)C1CCCC1 | 5.9%
63 | CN(Cc1c(F)cccc1Cl)C(=O)CNC(=O)c1ccc2c(c1)OCO2 | 13.8%
64 | Cc1cc(Br)ccc1NC(=O)CN1C(=O)C2CC=CCC2C1=O (stereo not drawn) | 2.16%
65 | COc1ccc(-c2csc(NC(=O)CCNC(=O)c3ccco3)n2)cc1OC | -3.11%
66 | Cc1ccc2[nH]c(=O)c(CN(CCCN(C)C)C(=O)Nc3ccc(Cl)cc3)cc2c1 | -62.7%

Row | SMILES | hERG current change (%, negative = inhibition) at 1uM
67 | COc1ccc(C=O)cc1Cn1c(=O)n(CCC(=O)NCc2ccco2)c(=O)c2sccc21 | 5.91%
68 | CCCCn1c(=NC(=O)c2ccco2)c(C(=O)OCC)cc2c(=O)n3cccc(C)c3nc21 | -16.5%
69 | CN(CC1CCCN(CCc2ccccc2F)C1)C(=O)c1ccoc1 (stereo not drawn) | -25.9%
70 | COc1cccc(-n2c(SCC(=O)NC(C)(C)C)nnc2-c2ccoc2C)c1 | -3.46%
71 | Cc1ccccc1Cn1c(C)nc2ccccc21 | 10.4%
72 | COc1ccccc1C(=O)C1CCCN(Cc2cccc3nccnc23)C1 (stereo not drawn) | -45%
73 | COc1ccc(NC(=S)N2CCN(c3ccc([N+](=O)[O-])cc3)CC2)cc1OC | -82.2%
74 | Cc1cc([N+](=O)[O-])ccc1NC(=O)Nc1ccccc1F | 13%
75 | COC(=O)c1cc2sc(Cl)cc2n1CC(=O)Nc1ccc(OC)c(OC)c1OC | -58.5%
76 | CCOC(=O)c1nc2cc3n(c(C)c-2c1C)C(C)C(C)=C3C.Cl (stereo not drawn) | -13.9%
77 | COc1ccc(NC(=O)N2CC(C)OC(C)C2)cc1OC (stereo not drawn) | 9.39%
78 | CCN(CC(=O)Nc1ccc(C(=O)OC)cc1)C1CCCCC1 | 16.3%
79 | Cc1c(C)c2ccc(OC(C)C(=O)NC3CCN(Cc4ccccc4)CC3)cc2oc1=O (stereo not drawn) | -17.2%
80 | COc1ccc(NC(=O)CN2CCN(S(=O)(=O)N3CCCCCC3)CC2)cc1 | -60.8%
81 | COc1ccc(C(CCNCc2ccc(N(C)C)cc2)C(C)C)cc1 (stereo not drawn) | 2.49%
82 | COc1ccc(/C=C/c2cc(C(F)(F)F)on2)cc1 | 17.5%
83 | CC(=O)c1ccc(-c2ccc(C(=O)NC3CCCCCC3)o2)cc1 | 29.5%
84 | CO/N=C/C=C1/N(C)c2ccccc2C1(C)C | 12.5%
85 | N=c1c(C(=O)NC2CCCCC2)cc2c(=O)n3ccccc3nc2n1Cc1ccccc1 | -10.1%
86 | COc1ccccc1NC(=O)CN1CCN(CC(=O)Nc2ccc(F)cc2)CC1 | -87.4%
87 | Cc1cc(C=C2C(=O)NC(=O)NC2=O)c(C)n1-c1ccc2c(c1)OCO2 | 13.5%
